{"source": "PubChem BioAssay (NCATS)", "note": "Calls of active or inactive are those of the source. Calls come from the whole dose curve; as a rule, active = well fitted curve in the direction sought with a large enough effect; inactive = no such curve, though single readings can be large or run the other way.", "data": [{"molecular_target": "Alpha-galactosidase A (Homo sapiens) (UniProt P06280)", "sequence (P06280 whole entry, looked up)": "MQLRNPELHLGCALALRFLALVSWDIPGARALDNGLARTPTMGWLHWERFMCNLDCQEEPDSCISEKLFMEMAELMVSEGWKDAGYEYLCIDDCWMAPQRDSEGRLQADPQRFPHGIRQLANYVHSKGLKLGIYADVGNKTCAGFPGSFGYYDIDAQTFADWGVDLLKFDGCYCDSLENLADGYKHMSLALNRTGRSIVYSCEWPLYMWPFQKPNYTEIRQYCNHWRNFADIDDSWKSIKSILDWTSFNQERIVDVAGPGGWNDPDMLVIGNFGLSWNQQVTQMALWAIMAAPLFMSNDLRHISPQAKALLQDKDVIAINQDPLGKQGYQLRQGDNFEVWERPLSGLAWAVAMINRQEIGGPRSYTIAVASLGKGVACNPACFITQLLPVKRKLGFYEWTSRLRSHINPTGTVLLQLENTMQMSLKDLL", "assay": "Counterscreen for Glucocerebrosidase Inhibitors: qHTS Assay for Human alpha-Galactosidase at pH 4.5 (AID 992)", "conditions": "purified enzyme, fluorogenic substrate; series mostly up to 76.9 µM", "in_short": "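Quantitative HTS: compounds tested from 0.7 nM up to 77 uM against 2 nM enzyme with 80 uM 4-MU alpha-D-galactopyranoside. The 20 min room-temperature reaction is stopped with 1M NaOH/1M glycine, pH 10.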", "values": [{"smiles": "O=[N+]([O-])c1cccc2cn[nH]c12", "outcome": "inactive"}, {"smiles": "OC1(c2ccc(Cl)cc2)CCN(Cc2c[nH]c3ccccc23)CC1", "outcome": "inactive"}, {"smiles": "CCCCCCCC/C=C\\CCCCCCCC(=O)NCCc1ccc(O)c(O)c1", "outcome": "inactive"}, {"smiles": "Nc1ccc(-c2ccc3ccccc3n2)cc1", "outcome": "inactive"}, {"smiles": "CN(C)S(=O)(=O)c1ccc2c(c1)/C(=C/c1cc3c([nH]1)CCCC3)C(=O)N2", "outcome": "inactive"}, {"smiles": "O=C(N[C@@H](Cc1ccccc1)C(=O)CCl)OCc1ccccc1", "outcome": "inactive"}, {"smiles": "O=c1[nH]c2cc(Cl)ccc2c(O)c1-c1ccc(Oc2ccccc2)cc1", "outcome": "inactive"}, {"smiles": "Cn1c(=O)[nH]c2ncn(C)c2c1=O", "outcome": "inactive"}, {"smiles": "Cn1ccnc1", "outcome": "inactive"}, {"smiles": "c1ccc2nc(C3=NCCN3)ccc2c1", "outcome": "inactive"}, {"smiles": "C[C@H](NC(=O)/C(C#N)=C/c1ccc(O)c(O)c1)c1ccccc1", "outcome": "inactive"}, {"smiles": "O=C(O)C1=CCCNC1", "outcome": "inactive"}, {"smiles": "N[C@H](C(=O)O)[C@H](O)C(=O)O", "outcome": "inactive"}, {"smiles": "C[C@H](O)C(=O)C1=Nc2c(nc(N)[nH]c2=O)NC1", "outcome": "inactive"}, {"smiles": "CC(N)=O", "outcome": "inactive"}, {"smiles": "Nc1ncnc2c1c(-c1ccc(Oc3ccccc3)cc1)cn2C1CCCC1", "outcome": "inactive"}, {"smiles": "NCCS(=O)O", "outcome": "inactive"}, {"smiles": "Fc1ccc(CN(C2=NCCN2)c2c(Cl)cccc2Cl)cc1", "outcome": "inactive"}, {"smiles": "NCCCCN=C(N)N", "outcome": "inactive"}, {"smiles": "COc1ccc2c(c1)c(CC(=O)O)c(C)n2Cc1ccc(Cl)cc1", "outcome": "inactive"}, {"smiles": "COc1cc(/C=C(\\C#N)C(=O)c2ccc(O)c(O)c2)cc(I)c1O", "outcome": "inactive"}, {"smiles": "O=C(O)/C(=C/c1c(C(=O)O)[nH]c2cc(Cl)cc(Cl)c12)c1ccccc1", "outcome": "inactive"}, {"smiles": "O=c1[nH]c2ccccc2c2ccccc12", "outcome": "inactive"}, {"smiles": "CC(C)(C)c1cc(/C=C(\\C#N)C(N)=S)cc(C(C)(C)C)c1O", "outcome": "inactive"}, {"smiles": "O=C(O)C1CCNCC1", "outcome": "inactive"}, {"smiles": "O=C(OCCN1CCOCC1)C1(c2ccccc2)CCCCC1", "outcome": "inactive"}, {"smiles": "NCCNS(=O)(=O)c1cccc2c(Cl)cccc12", "outcome": "inactive"}, {"smiles": "COCc1nc2c([nH]1)c(=O)n(C)c(=O)n2CC(C)C", "outcome": "inactive"}, {"smiles": "N[C@H](C(=O)O)c1cc(O)cc(O)c1", "outcome": "inactive"}, {"smiles": "CNCCNS(=O)(=O)c1cccc2cnccc12", "outcome": "inactive"}, {"smiles": "CCCc1c(OCCCOc2ccc(OCC(=O)O)cc2)ccc(C(C)=O)c1O", "outcome": "inactive"}, {"smiles": "O=c1ccc2c(OCCCCc3ccccc3)c3ccoc3cc2o1", "outcome": "inactive"}, {"smiles": "CC[N+](CC)(CC)CC(=O)Nc1c(C)cccc1C", "outcome": "inactive"}, {"smiles": "CNc1cc(NS(=O)(=O)c2ccc(N)cc2)nc(NC)n1", "outcome": "inactive"}, {"smiles": "Cc1ccc2c(c1)C(N1CCN(C)CC1)=Nc1cccnc1N2", "outcome": "inactive"}, {"smiles": "O=C1Cc2c([nH]c3ccc(Br)cc23)-c2ccccc2N1", "outcome": "inactive"}, {"smiles": "CCCc1c(-c2ccc(O)cc2)nn(-c2ccc(O)cc2)c1-c1ccc(O)cc1", "outcome": "inactive"}, {"smiles": "NC1(C(=O)O)CC1", "outcome": "inactive"}, {"smiles": "CCN(c1nc(N)c(C(=O)N=C(N)N)nc1Cl)C(C)C", "outcome": "inactive"}]}]}
